Screening data: PubChem BioAssay, National Center for Advancing Translational Sciences (NCATS)
A selection: hits, their analogues and other compounds. The true share with any hit is near 20%.
HCMV antiviral: qHTS Assay for inhibitors of the human cytomegalovirus (HCMV); HFF cells, HCMV-luciferase reporter, 72 h; active compounds read low; activity change, negative = inhibition, % at 57.5 µM; 4.5% of 410,000 active; AID 1259415, 2018; in the data active = activity change below about -60%; inconclusive = no clear call, values can overlap the other calls; inactive = above about -39%
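Human foreskin fibroblasts infected with luciferase-reporter HCMV at MOI 1 PFU/cell, compounds at two doses. Luciferase measured 72 h post infection; normalized to buffer-only basal and Salinomycin (10uM) controls.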
Cycloheximide cs: Cycloheximide Counterscreen for Small Molecule Inhibitors of Shiga Toxin; cell reporter, cycloheximide protein synthesis inhibition counterscreen; max response, %; 12% of 300,000 active; AID 2314, 2010; in the data active = max response mostly above about 13%, no sharp cut-off; inactive = mostly below about 14%; also: read at 38.3 µM for the half of the compounds with a filed dose
Pf growth 48h: Primary qHTS for delayed death inhibitors of the malarial parasite plastid, 48 hour incubation; P. falciparum luciferase growth in erythrocytes, 48 h; Potency, µM (titrated, usually from 28.7 µM), actives largely listed as inhibitors; 5.9% of 310,000 active
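Luciferase-expressing P. falciparum in infected erythrocytes (2% hematocrit, 0.1% parasitemia final) in RPMI 1640/0.5% Albumax were exposed to compound for 48 hours at 37 C, 5% CO2; growth read as luminescence.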
Shiga inhibitor: A qHTS for Small Molecule Inhibitors of Shiga Toxin; Vero cells, Shiga toxin protein synthesis inhibition reporter; 9.2% of 290,000 active; inhibition, % at 38.7 µM; in the data active = inhibition mostly above about 28%, no sharp cut-off; inactive = mostly below about 43%
Pf growth 96h: Primary qHTS for delayed death inhibitors of the malarial parasite plastid, 96 hour incubation. P. falciparum luciferase reporter growth, 96 h. AID 504834, 2011. 6.9% of 320,000 active. Potency, µM (doses to about 28.7 µM), hits mostly inhibitors
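Two parasite generations (96 h, 37 C, 5% CO2) of compound exposure in infected erythrocytes (0.05% parasitemia, 2% hematocrit). Luciferase-reporter P. falciparum; decreased luminescence indicates inhibited growth, aimed at apicoplast-acting delayed death.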
Of the large screens only hits and unclear results are named; the others gave an inactive call. Unless noted, calls follow the shape of the dose curve; as a rule, active = well fitted inhibition curve with a large enough effect; inconclusive = small, poorly fitted or top-dose-only effect, or another doubt; inactive = no such curve, though single readings can be large or run the other way.

Cn1c(=O)n(C)c2cc(NC(=O)c3ccccc3)ccc21	none (no result: Cycloheximide cs, Pf growth 48h, Shiga inhibitor, Pf growth 96h)
C=CCN1C(=O)/C(=C/c2ccc(OC(C)=O)c(OCC)c2[N+](=O)[O-])SC1=S	HCMV antiviral -99, Cycloheximide cs 27, Pf growth 48h 9.3µM, Shiga inhibitor 103
CCCCOCC(O)CN1CCN(C(C)=O)CC1 (stereo not drawn)	Pf growth 96h 8.28µM
O=C1Nc2ccccc2C1=Nc1ccc2[nH]c3ccccc3c2c1	none (no result: Cycloheximide cs, Pf growth 48h, Shiga inhibitor, Pf growth 96h)
O=C(Nc1ccccc1)c1nnn(Cc2ccccc2)c1NC(=O)C(F)(F)F	Cycloheximide cs 45, Shiga inhibitor 79
CCCCN(CC)C(=O)Cc1ccc(Br)cc1	HCMV antiviral inconclusive
COC(=O)c1ccc(CNC(=O)C(Cc2ccccc2)NC(=O)c2ccccc2)cc1 (stereo not drawn)	none (no result: Cycloheximide cs, Pf growth 48h, Shiga inhibitor, Pf growth 96h)
CC(=O)OC1(c2ccccc2)CCN(C)C2CCCCC21 (stereo not drawn)	none
CCCNC(=O)/C=C/c1ccc(S(=O)(=O)Nc2ccccc2OC)cc1	Pf growth 96h 9.3µM
Cc1nc2ccc(S(=O)(=O)NCC(=O)N3CCCC(C)C3)cc2s1 (stereo not drawn)	Pf growth 96h inconclusive
Cn1c(/N=C/c2ccc3c(c2)OCO3)nc2ccccc21	none
CC(=O)NC12CC3CC(C1)CC(C(=O)N1CCN(S(=O)(=O)c4ccc([N+](=O)[O-])cc4)CC1)(C3)C2	none (no result: Cycloheximide cs, Pf growth 48h, Shiga inhibitor, Pf growth 96h)
COC(=O)c1ccc(COc2ccc(NC(C)=O)cc2)o1	none
O=C(CN1C(=O)C2(SCC(=O)N2c2ccc(F)c(F)c2)c2ccccc21)Nc1cccc(Cl)c1 (stereo not drawn)	HCMV antiviral -93 (no result: Cycloheximide cs, Pf growth 48h, Shiga inhibitor, Pf growth 96h)
COc1ccc(-n2c(SCC(=O)Nc3ccc(C(N)=O)cc3)nc3ccccc3c2=O)cc1OC	Pf growth 96h inconclusive
Cc1nc(CS(=O)(=O)c2ccc(Cl)cc2)cc(Sc2ccccc2Cl)n1	Pf growth 48h inconclusive, Pf growth 96h inconclusive
COc1cccc(C(=O)CC(C(=O)O)c2ccc(F)cc2)c1 (stereo not drawn)	none
NCCCC[C@H]1CNC(=O)C(=O)N1CCC12CC3CC(CC(C3)C1)C2	Pf growth 48h 12µM, Pf growth 96h 7.4µM
COc1cccc(/C=N/NC(=O)CNC(=O)c2cccs2)c1O	Cycloheximide cs 30.8, Shiga inhibitor 46.5
CC(CCc1ccccc1)NC(=O)CC(C)c1ccccc1 (stereo not drawn)	Pf growth 96h inconclusive
C[C@@H]1CCCCO[C@@H](CN(C)CC2CCCCC2)[C@@H](C)CN([C@H](C)CO)C(=O)c2cc(NS(=O)(=O)c3ccc(Cl)cc3)ccc2O1	HCMV antiviral -101.6 (no result: Cycloheximide cs, Pf growth 48h, Shiga inhibitor, Pf growth 96h)
COc1ccc(-c2cc(N)n(S(=O)(=O)c3ccc(F)cc3)n2)cc1OC	none (no result: Pf growth 48h)
Cc1ccc2c(c1)C1CN(C)CCC1N2Sc1ccccc1[N+](=O)[O-] (stereo not drawn)	Pf growth 48h inconclusive, Pf growth 96h 10.4µM
COc1ccccc1/C=C/C(=O)Nc1cccc(C(C)=O)c1	Cycloheximide cs 44.5, Shiga inhibitor 65.3
CCOC(=O)[C@]12Cc3cc(OC)ccc3[C@H]1N(CCC(=O)OC)C(=O)c1cc(OC)ccc12	HCMV antiviral -107 (no result: Cycloheximide cs, Pf growth 48h, Shiga inhibitor, Pf growth 96h)
COc1ccc(/C=C/C(=O)NC2CCCCCC2)cc1S(=O)(=O)N1CCOCC1	Cycloheximide cs 19, Pf growth 48h inconclusive, Pf growth 96h 9.3µM
COc1ccc(/C=C(/C#N)C(=O)Nc2cccc(C)c2C)cc1C(=O)O	Pf growth 96h inconclusive
CCCOc1ccc(NC(=O)CC2C(=O)N(c3ccccc3)C(=O)N2CCC(C)C)cc1 (stereo not drawn)	none (no result: Cycloheximide cs, Pf growth 48h, Shiga inhibitor, Pf growth 96h)
CCOc1ccc(N(C)S(=O)(=O)c2cc(-c3cc(C)no3)ccc2C)cc1	Pf growth 48h inconclusive
Cc1cc(C(=O)N2CCN(c3ccccc3)CC2)c2c(C)nn(-c3cccc(F)c3)c2n1	none (no result: Cycloheximide cs, Pf growth 48h, Shiga inhibitor, Pf growth 96h)
Cn1c(CNc2nc3ccccc3n2CCN2CCCCC2)nc2ccccc21	Pf growth 48h 12µM, Pf growth 96h 2.6µM
COc1cc(Nc2nc3c(S(=O)(=O)c4ccccc4)nnn3c3ccc(Cl)cc23)cc(OC)c1	none (no result: Cycloheximide cs, Pf growth 48h, Shiga inhibitor, Pf growth 96h)
COc1ccc(CN(C(=O)Nc2ccccc2)c2ccccn2)cc1OC	none (no result: Cycloheximide cs, Pf growth 48h, Shiga inhibitor, Pf growth 96h)
CCOC(=O)Cc1csc(NC(=O)/C=C\c2ccccc2)n1	Cycloheximide cs 32, Shiga inhibitor 53, Pf growth 96h inconclusive
CCOC(=O)N/N=C/c1ccc(Oc2ccccc2)cc1	Cycloheximide cs 41, Pf growth 48h inconclusive, Shiga inhibitor 104, Pf growth 96h inconclusive
COC(=O)c1c(C)nc(C)c(C(=O)OC)c1-c1ccccc1[N+](=O)[O-]	none (no result: HCMV antiviral, Pf growth 48h, Pf growth 96h)
CC(=O)c1c(C)[nH]c(C(=O)OCC(=O)N2CC(=O)Nc3ccccc32)c1C	none
COCCn1c(C)cc(O)c(C(c2ccccc2Cl)N2CCN(c3ccccc3)CC2)c1=O (stereo not drawn)	none (no result: Cycloheximide cs, Pf growth 48h, Shiga inhibitor, Pf growth 96h)
CC1CCc2c(sc(NC(=O)CSc3nnc(-c4ccccc4)o3)c2C#N)C1 (stereo not drawn)	Cycloheximide cs 23, Shiga inhibitor active
CCOC(=O)C1CCCN(c2c(NCCN3CCCCC3C)c(=O)c2=O)C1 (stereo not drawn)	Pf growth 96h 4.7µM
Cc1ccc(NC(=O)CSc2nnc(NC(=O)c3ccco3)s2)cc1	none
COc1cccc(NC(=O)C(C)C)c1	none (no result: Cycloheximide cs, Shiga inhibitor)
Cc1nc2c(C(=O)NC(C)c3ccccc3)cnn2c(C)c1Cc1ccccc1 (stereo not drawn)	HCMV antiviral -86 (no result: Cycloheximide cs, Pf growth 48h, Shiga inhibitor, Pf growth 96h)
COc1ccccc1CN1CC(C(=O)NCc2cc(F)ccc2C)CCC1=O (stereo not drawn)	Cycloheximide cs 32, Pf growth 48h inconclusive, Shiga inhibitor 40, Pf growth 96h inconclusive
O=C(NCc1ccco1)c1cc(-c2ccc3c(c2)OCO3)on1	Cycloheximide cs 42, Shiga inhibitor 109, Pf growth 96h inconclusive
COc1ccc(CNC(=O)c2noc3c2CCCCC3)cc1	Cycloheximide cs 25, Shiga inhibitor 85, Pf growth 96h inconclusive
CC1(C)CC(=O)C=C(c2ccc(COC(=O)C(c3ccccc3)c3ccccc3)cc2)C1=O	none (no result: Cycloheximide cs, Pf growth 48h, Shiga inhibitor, Pf growth 96h)
O=C(CCN1CCN(c2ccc(Cl)cc2)CC1)Nc1ccccc1F	Pf growth 96h 2.9µM
CC1(C(=O)OCC(=O)c2c[nH]c3ccccc23)CC1(Cl)Cl (stereo not drawn)	Cycloheximide cs 53, Shiga inhibitor 85 (no result: Pf growth 48h)
COc1cccc2c1NC1(C)c3ccccc3-n3nncc3CN1C2=O (stereo not drawn)	none (no result: Cycloheximide cs, Pf growth 48h, Shiga inhibitor, Pf growth 96h)
COc1ccc(C(=O)OCc2nc(N)nc(Nc3ccccc3C)n2)cc1OC	Pf growth 48h inconclusive, Pf growth 96h inconclusive
O=C(CCNS(=O)(=O)c1ccc(Cl)cc1)N1CCCCCC1	Pf growth 96h 12µM
CSCC(O)Cn1ncc2ccccc2c1=O (stereo not drawn)	Cycloheximide cs 21
Cc1cc(/C=N/O)c(C)n1-c1ccc(Br)cc1	Pf growth 48h inconclusive, Pf growth 96h inconclusive
COc1cc(C(=O)NCCc2c[nH]c3ccccc23)ccc1OCc1c(C)noc1C	Pf growth 48h inconclusive, Pf growth 96h inconclusive
COc1ccc(CNC(=O)CN2C(=O)NC(C)(c3ccc(C(C)(C)C)cc3)C2=O)cc1 (stereo not drawn)	none (no result: Pf growth 48h)
COc1cc(C(=O)NC2CCN(Cc3ccccc3)CC2)cc(Cl)c1OC	Pf growth 48h inconclusive, Pf growth 96h inconclusive
O=C(N/N=C/c1cccc(O)c1)c1ccc(COc2cccc3cccnc23)cc1	Cycloheximide cs 21.0, Shiga inhibitor 34.5, Pf growth 96h inconclusive
CCOc1cc(/C=C2\SC(=N)N(c3nccs3)C2=O)ccc1OCCN1CCOCC1	HCMV antiviral -70.1, Pf growth 48h inconclusive, Pf growth 96h 4.15µM
Cc1onc(C(=O)NC(C)c2ccccc2)c1[N+](=O)[O-] (stereo not drawn)	none
